Compounds with a hit are over-represented: about 1.3% of the library has one in this group of screens.
PTPN22 act = LYP (human) phosphatase activation; Q9Y2R2; recombinant LYP, DiFMUP fluorescence; 0 = plate median, 100 = signal doubled; activation, % at 2 µM; hit rate 0.11% among 96,000;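 active = activation at 2 µM above a set limit, the mean plus 5 SD, cut at about 37% in these data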
GALR2 antag = blocks the human galanin receptor 2; inhibition, % at 4 µM; hit rate 0.39% among 140,000; GALR2-expressing cells, antagonist mode; O43603; in the data active = inhibition above about 27%;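 note: cells stimulated with galanin 1-16 at roughly its EC80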
Target sequence (O43603 whole entry, looked up): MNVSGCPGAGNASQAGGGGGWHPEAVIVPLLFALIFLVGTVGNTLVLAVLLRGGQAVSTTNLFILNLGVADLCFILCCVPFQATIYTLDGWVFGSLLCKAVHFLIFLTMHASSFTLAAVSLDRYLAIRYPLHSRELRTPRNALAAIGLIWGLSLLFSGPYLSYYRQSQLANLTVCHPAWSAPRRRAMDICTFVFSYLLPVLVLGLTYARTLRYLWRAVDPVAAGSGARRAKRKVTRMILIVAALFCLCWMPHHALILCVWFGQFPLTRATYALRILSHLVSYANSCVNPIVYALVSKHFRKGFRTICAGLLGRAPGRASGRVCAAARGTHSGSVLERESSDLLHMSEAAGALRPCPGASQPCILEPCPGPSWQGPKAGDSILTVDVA
GALR2 ag = activates the human galanin receptor 2. hit rate 0.48% among 140,000. GALR2-expressing cells, agonist activation read-out. activation, % (concentration not given with the values); in the data active = activation above about 5%, passing the limit was not always enough
S1P2 ag = agonists of human S1P2 receptor. AID 729. S1P2-expressing cell line, agonist reporter read-out. hit rate 0.46% among 97,000. activation, % at 4.5 µM. O95136; in the data active = activation above about 16%
S1P2 antag = S1P2 (human) receptor antagonism | AID 736 | O95136 | cell-based S1P2 antagonist assay, inhibition at 5 uM | hit rate 0.21% among 97,000 | inhibition, % at 5 µM; in the data active = inhibition above about 45%;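 note: CRE beta-lactamase reporter cells expressing human S1P2 stimulated with S1P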
PTPN22 inh 2 = LYP (human) phosphatase inhibition; hit rate 0.21% among 96,000; Q9Y2R2; recombinant LYP catalytic domain, DiFMUP fluorescence; inhibition, % at 2 µM;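 active = inhibition at 2 µM at or above a set limit, the screen mean plus 3 SD, cut at about 24% in these data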
Numbers stand for hits; – = inactive; · = not tested or not shown.

SMILES	PTPN22 act	GALR2 antag	GALR2 ag	S1P2 ag	S1P2 antag	PTPN22 inh 2
O=C(NC1CCCCCC1)C1CCC(CNS(=O)(=O)c2ccc(Br)s2)CC1 (stereo not given)	·	–	5.3	·	·	·
Cn1cccc1CC(=O)NNC(=O)Nc1cccc(Cl)c1	·	–	–	·	·	·
C=CCn1c(SCC(=O)NCc2ccco2)nc2sc3c(c2c1=O)CCCC3	–	–	–	–	–	–
Cc1ccc(N(C(=O)Cc2c[nH]c3ccccc23)C(C(=O)NC2CCCCC2)c2ccco2)cc1 (stereo not given)	–	–	–	–	–	–
COC(=O)C1=CN(Cc2cccs2)C=C(C(=O)OC)C1c1cccc(OC)c1OC	–	–	–	21	–	–
O=C(COc1ccccc1-c1ccccc1)N/N=C/c1ccc2ccccc2c1	·	–	6.8	·	·	·
COCCCn1c(=NC(=O)c2ccncc2)c(C#N)cc2c(=O)n3cccc(C)c3nc21	·	–	5.6	·	·	·
CCOC(=O)C1=C(O)/C(=C/c2cc(OC)c(O)c(OC)c2)SC1=Nc1ccc(OC)cc1	·	–	7.3	·	·	·
O=C(Nc1c2ccccc2nc2ccccc12)C(Cl)(Cl)Cl	–	–	–	18	–	–
Cc1nn(-c2ccccc2)c(C)c1/C=N/NC(=O)c1cc(C23CC4CC(CC(C4)C2)C3)[nH]n1	–	–	–	–	–	38
CC(=O)c1nn(-c2cccc(Br)c2)cc1C(=O)c1ccc(Cl)cc1	·	–	7.5	·	·	·
O=C(N/N=C/c1ccc(-c2ccccc2[N+](=O)[O-])o1)c1cncc(Br)c1	·	–	–	·	·	·
COc1ccc(-n2ccc(-c3nn(-c4cccc(C(F)(F)F)c4)ccc3=O)n2)cc1	–	–	–	18	–	–
CCC(CC)C(=O)Nc1cccc(C(=O)Nc2ccc(S(=O)(=O)Nc3ccc(C)cc3)cc2)c1	–	–	–	–	–	–
CCN(CC)c1ccc2cc(C=O)c(=O)oc2c1	–	–	–	–	–	–
CCC(/C=N/NC(=O)C(N)=O)CC	·	–	–	·	·	·
CC1=CC(C)(C)N2C(=O)C3(C(C#N)=C(N)Oc4cc(O)ccc43)c3c(C)c(C)cc1c32 (stereo not given)	–	–	–	–	–	–
CN(C)S(=O)(=O)c1ccc(NC(=O)C2CC3C=CC2C3)cc1 (stereo not given)	·	–	–	·	·	·
CCOC(=O)N1CCC(NC(=O)CNS(=O)(=O)c2ccc(Br)s2)CC1	–	–	–	–	–	–
CCN(CC)c1ccc2cc(C(N)=O)c(=O)oc2c1	–	–	–	21	–	–
CSCCC(NC(=O)c1cccc(S(=O)(=O)N2CCOCC2)c1)C(=O)Nc1cccc(C)c1 (stereo not given)	·	–	–	·	·	·
CCOc1cc(/C=N/NC(=O)C(C)Sc2ccccn2)ccc1O (stereo not given)	·	–	–	·	·	·
O=c1c2ccccc2nc(-c2ccccc2)n1Cc1ccco1	–	–	–	33	–	–
O=C(NCc1ccoc1)c1ccc(NC(=O)c2ccccc2Cl)cc1	–	29	–	–	–	–
O=C(NC(C(=O)N/N=C/c1ccccc1)c1n[nH]c(=O)c2ccccc12)c1ccccc1 (stereo not given)	–	–	–	–	–	26
SMILES	PTPN22 act	GALR2 antag	GALR2 ag	S1P2 ag	S1P2 antag	PTPN22 inh 2
C=CCOC(=O)C1=C(C)NC(SCC(N)=O)=C(C#N)C1c1cccs1 (stereo not given)	·	–	–	·	·	·
O=C(NCc1ccco1)c1ccc2nc3sc4c(c3c(=O)n2c1)CCCC4	–	–	–	–	–	25
COc1ccc(-c2cc(-c3cc(OC)ccc3O)[nH]n2)cc1	–	–	–	–	–	–
COc1ccc(N2CCN(c3ncnc4c3cnn4-c3ccc(C)cc3C)CC2)cc1	–	–	–	–	–	–
OCCN1CCN(c2nc(-c3ccccc3)c3cc(Cl)ccc3n2)CC1	–	–	19	18	–	–
CC(C)C(C(=O)O)N1C(=O)/C(=C/C=C/c2ccco2)SC1=S (stereo not given)	–	–	–	–	–	29
O=C(/C(=C/c1ccc(Cl)cc1)c1nc2ccccc2[nH]1)c1cccs1	–	–	–	–	–	–
CCCCNS(=O)(=O)c1ccc(NS(=O)(=O)c2c(C)cc(C)cc2C)cc1	–	–	–	–	–	28
N=c1c(-c2nc3ccccc3[nH]2)cc(C(=O)c2cccs2)nn1-c1ccc(Cl)cc1	–	–	–	30	–	–
N#CCSc1nc2cc(C(=O)N3CCC(C(N)=O)CC3)ccc2c2nc3ccccc3n12	–	–	–	37	–	–
O=C(CCCOc1ccc(Cl)cc1Cl)N/N=C/c1ccccc1O	·	–	–	·	·	·
COc1ccc(-c2nn(-c3ccccc3)cc2/C=N/NC(=O)c2ccc(Br)o2)cc1	–	–	–	–	47	–
Cc1ccc(-c2nnc(CSc3nnc(COc4cccc5ccccc45)n3-c3ccccc3)o2)cc1	–	–	–	–	–	33
O=C(C1=NNCC1c1ccccc1)C1CO1 (stereo not given)	·	–	–	·	·	·
CCNC(=O)COc1cc(C)c(Cl)c(C)c1	–	–	–	–	–	25
CC1=[N+](C)c2ccc3ccccc3c2C1(C)C	·	–	–	·	·	·
CCN(CC)c1ccc2cc(C(C)=O)c(=O)oc2c1	–	–	–	–	–	–
CC(C)C(C(=O)O)N1C(=O)/C(=C/c2cccn2C)SC1=S (stereo not given)	·	–	–	·	·	·
O=c1ccn(-c2cccc(C(F)(F)F)c2)nc1-c1ccn(-c2ccccc2F)n1	–	–	–	19	–	–
CCOc1ccc(NC(=O)C(=O)N/N=C\c2ccc(CNS(=O)(=O)c3ccccc3)o2)cc1	·	–	5.7	·	·	·
CNC(=O)c1nc(C)n(-c2cc(Cl)ccc2Cl)n1	–	–	–	–	–	–
Cc1ccc(NC(=O)c2snc3ccc(Cl)cc23)cc1C	·	–	–	·	·	·
c1ccc(-c2ccc(C3=Nn4c(nnc4-c4cc(-c5ccccc5)n[nH]4)SC3)cc2)cc1	–	–	–	–	–	42
CCN1C(=O)CC2(C[N+]3(C)CCC2CC3)C1=O (stereo not given)	·	–	–	·	·	·
C=C(C)CNC(=S)N/N=C1\CCCCc2ccccc21	·	–	6.1	·	·	·
CON/C=C(\C=Nc1ccc(Cl)cc1)c1ncc(C(F)(F)F)cc1Cl	–	–	–	–	47	–
O=C(NCc1ccc(F)cc1)C(=O)Nc1nc(C23CC4CC(CC(C4)C2)C3)cs1	·	–	–	·	·	·
Cc1c(C(=O)N2CCCCC2)nnn1-c1nonc1N	–	–	–	–	–	–
O=C(Nc1ccc2oc(-c3ccc4ccccc4c3)nc2c1)c1ccc2c(c1)OCCO2	–	–	–	–	–	31

High-throughput results deposited in PubChem by several laboratories.
